CHO-K1 Ca antag = counter-screen for M1 antagonists: effect in parental CHO-K1 cells. inhibition, % at 3 µM. hit rate 0.6% among 360,000. AID 602250. ATP-induced calcium, Fluo-8 fluorescence;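 active means inhibition above a per-plate cutoff, the plate's mean sample inhibition plus 3 SD, cut at about 24% in these data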
CHO-K1 Ca PAM = counter-screen for M1 PAMs: effect in parental CHO-K1 cells | ATP EC20, Fluo-8 calcium fluorescence; 0% at ATP EC20, 100% at ATP max | AID 602247 | hit rate 0.02% among 360,000 | activation, % at 3 µM;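 active means activation above the run cutoff, the mean activation of all test compounds plus 3 SD, cut at about 40% in these data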;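 further: peak over basal fluorescence ratio in a 140 s read after ATP addition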
M1 ag = human M1 muscarinic receptor agonism. hit rate 0.33% among 360,000. AID 588814. CHO-K1 hM1, Fluo-8 calcium fluorescence, agonist mode; 0% DMSO, 100% acetylcholine EC100. P11229. activation, % at 3 µM;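 active means activation above the run's mean compound activation plus 3 SD, cut at about 16% in these data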;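 further: peak over basal fluorescence ratio within a 140 s kinetic read after compound addition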
Target sequence (P11229 whole entry, looked up): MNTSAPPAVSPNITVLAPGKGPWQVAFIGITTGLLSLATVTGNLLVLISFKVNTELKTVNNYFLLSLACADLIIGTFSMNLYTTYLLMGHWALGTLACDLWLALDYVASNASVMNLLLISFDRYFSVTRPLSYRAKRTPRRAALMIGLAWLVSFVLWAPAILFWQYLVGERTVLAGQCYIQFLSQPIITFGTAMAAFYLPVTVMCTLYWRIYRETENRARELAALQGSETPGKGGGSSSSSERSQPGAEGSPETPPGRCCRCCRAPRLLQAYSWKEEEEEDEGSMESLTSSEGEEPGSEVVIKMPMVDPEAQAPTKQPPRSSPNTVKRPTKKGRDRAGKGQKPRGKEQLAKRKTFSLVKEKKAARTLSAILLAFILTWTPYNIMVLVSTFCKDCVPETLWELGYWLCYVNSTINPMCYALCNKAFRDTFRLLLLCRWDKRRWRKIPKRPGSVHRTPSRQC
M1 antag = antagonists of human M1 muscarinic receptor; CHO-K1 hM1, Fluo-8 calcium fluorescence, ACh EC80 antagonist; inhibition, % at 3 µM; P11229; hit rate 1.3% among 360,000; AID 588852;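 active means percent inhibition above its own plate's cutoff, namely the mean of that plate's compound wells plus 3 SD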;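 further: peak over basal fluorescence ratio during 140 s after agonist addition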
M1 ag parental = nonselective activator or artifact in parental CHO-K1 cells; Fluo-8 calcium fluorescence; scaled to maximal ATP response, vehicle zero; activation, % at 3 µM; hit rate 0.48% among 360,000; AID 602248; in the data active means activation above about 15%;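 further: untransfected CHO-K1 host cells lacking M1 receptor as counterscreen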
M1 PAM = positive allosteric modulators of human M1 muscarinic receptor | activation, % at 3 µM | AID 588819 | hit rate 0.088% among 360,000 | CHO-K1 hM1, Fluo-8 calcium fluorescence, ACh EC20; 0% = ACh EC20, 100% = maximal ACh; in the data active means activation above about 19%, passing the limit was not always enough
Large screens that a line does not name were inactive. A selection: hits, their analogues and other compounds. The true share with any hit is near 2.3%.

COc1ccc(S(=O)(=O)NC(C)C(=O)NCc2ccccn2)cc1Cl (centres undefined)	none
CC(=O)Nc1ccc(/C=N/N2CCCCC2)cc1	M1 ag 35
Cc1ccc(S(=O)(=O)N(c2nc(NC(C)C)nc(NC(C)C)n2)n2cnnc2)cc1	none
COc1ccc(C(=O)C2CCCN(C(=O)CCc3ccccn3)C2)c(C)c1 (centres undefined)	none
COc1ccc(CCNC(=O)CCC(=O)c2cccs2)cc1OC	CHO-K1 Ca antag 28
COc1ccccc1OCC(=O)NNC(=O)c1c(-c2ccccc2Cl)noc1C	none
O=C(CNS(=O)(=O)c1cccc(Br)c1)NCC1CCCCC1	none
O=C(c1cccc2c1-c1ccccc1/C2=N/O)N1CCCCC1	CHO-K1 Ca antag 25
CN(C)c1cc[n+](CC(=O)c2ccc(Br)cc2)cc1	none
O=C(CN1CCN(C(=O)C2CCCO2)CC1)Nc1cc(C(F)(F)F)ccc1Cl (centres undefined)	none
O=C(c1ccc(Cl)cc1)N1CCN(c2cc(=O)[nH]nc2-c2ccccc2)CC1	CHO-K1 Ca antag 28
CC(=O)c1c(C)[nH]c(C(=O)Nc2cccc(C#N)c2)c1C	none
Cc1ccc(OCC(=O)Nc2cccnc2Cl)cc1C	none
CC1CC(C)(C)CC2(C1)NC(=O)N(CC(=O)N1CCN(S(=O)(=O)c3cccc(Cl)c3Cl)CC1)C2=O (centres undefined)	M1 antag 45.0
C#CC[N+](C)(C)CCCCCCCCC	none
O=C(Cc1ccccc1Cl)N/N=C/c1cccnc1	none
O=C(CSc1ncccn1)Nc1cc(Cl)ccc1[N+](=O)[O-]	none
O=C(Nc1nnc([C@@H]2C[C@H](O)[C@@H](CO)O2)s1)c1cccc(Cl)c1	none
CSCC[C@H](NC(=O)C1CCC(CNC(=O)[C@@H]2CCCN2C(=O)OC(C)(C)C)CC1)C(=O)O (some centres undefined)	none
CCOC(=O)c1cnc2c(C)cc(Cl)cc2c1N1CCN(C)CC1	none
CC(=O)N1CCOC12CCN(Cc1ccccc1)CC2	none
Cn1nc(C(F)(F)F)c(/C=N/OC(=O)c2ccccc2)c1SCc1ccccc1Cl	M1 antag 41.2
CC1(c2ccc(OC(F)F)cc2)NC(=O)N(CC(=O)Nc2ccc(S(N)(=O)=O)cc2)C1=O (centres undefined)	none
C[C@H](CO)N1C[C@H](C)[C@@H](CN(C)S(=O)(=O)c2cccs2)Oc2c(NS(=O)(=O)c3ccc(F)cc3)cccc2C1=O	none
CC(C)N(CCNC(=O)c1ccc(CS(=O)(=O)c2c(Cl)cccc2Cl)o1)Cc1ccccc1	M1 antag 45
CCN(CC)c1ccc2c(-c3ccc(S(=O)(=O)O)cc3S(=O)(=O)[O-])c3ccc(=[N+](CC)CC)cc-3oc2c1	M1 ag 86, M1 ag parental 41
Nc1nc(SCC(=O)Nc2c(Br)cc([N+](=O)[O-])cc2Br)n[nH]1	CHO-K1 Ca antag 29
COc1ccccc1NC(=O)C(C)N(C)Cc1ccc(Cl)s1 (centres undefined)	CHO-K1 Ca PAM 48
Nn1cnc2c(c1=O)C1(CCCCC1)Cc1ccccc1-2	none
CC1(C)Cc2cccc(OCC(=O)NCc3ccccc3F)c2O1	M1 antag 29.0
CCOc1ccc(CN2CCN(S(=O)(=O)c3ccc(NC(C)=O)cc3)CC2)cc1	M1 ag parental 22
O=C(CN1CCCC1)N1c2ccccc2Sc2ccccc21	M1 antag 97
CC(Oc1ccc(Br)cc1)C(=O)Nc1ccc(S(=O)(=O)Nc2nccs2)cc1 (centres undefined)	none
O=S(=O)(Nc1cccc(S(=O)(=O)N2CCCC2)c1)c1cccc(Br)c1	none
CCCCN1CCC(=O)C(C(=O)OCC)=C1C(=O)OCC	none
CC(=O)Oc1ccc(C(=O)Nc2cccc(-c3nnc(-c4ccco4)o3)c2)cc1	M1 ag parental 24
CCOC(=O)C1CCCN(C2CC(=O)N(c3cccc(C(F)(F)F)c3)C2=O)C1 (centres undefined)	M1 ag 65, M1 antag 40
CN1C(=O)c2cccc(NCCCN3C(=O)c4ccccc4C3=O)c2C1=O	none
CC1C(=O)N2CCCc3cc(NC(=O)C(=O)NCCN4CCOCC4)cc1c32 (centres undefined)	M1 antag 37
Cc1nc2c(c(=O)c3ccccc3n2C)c(=O)n1C1CCCCCC1	none
COc1ccccc1NC(=O)C(C)N(C)CC(=O)Nc1cccc2ccccc12 (centres undefined)	none
CCN(CC(=O)NCc1ccc(Cl)cc1)C(=O)CCOc1ccc(C)cc1	none
CCCCn1c(N)c(N(CCOC)C(=O)C2CCN(C(=O)c3ccc(F)cc3)CC2)c(=O)[nH]c1=O	none
CCCc1nc(Cl)c(C#N)c2c1CCCC2	M1 ag 22
CCN1C(=O)C(=O)N(CC(=O)N2CCN(c3ccccc3)CC2)C1=O	none
C=CCn1cccc(C(=O)Nc2ccc(OC)c(OC)c2)c1=O	M1 ag parental 16
COc1cc(/C=C2\SC(=S)N(Nc3ncc(C(F)(F)F)cc3Cl)C2=O)ccc1O	M1 antag 30
Cc1ccc(-c2cc(-c3ccccc3)[nH]c(=S)c2C#N)cc1	none
Cc1nc2c(s1)sc1ccccc12	CHO-K1 Ca antag 24
O=C(CN1CCC(NC(=O)c2ccccc2F)CC1)Nc1ccc2c(c1)OCCO2	M1 ag parental 16
COc1ccc(N=Cc2c(O)c3ccccc3n2C(C)=O)cc1	none
N#Cc1cc2nc(O)c(O)nc2cc1[N+](=O)[O-]	none
CN(CC(=O)Nc1cccc(F)c1)C(=O)c1cc([N+](=O)[O-])ccc1N1CCCCC1	none
O=C(Nc1ccc(Br)cn1)c1cccc2c1-c1ccccc1C2=O	none
Cc1ccc(-n2c(SCC(N)=O)nnc2-c2ccc(S(=O)(=O)N3CCCCC3)cc2)c(C)c1	M1 antag 90.6
COc1cccc(CN(C)C(=O)c2cccc(S(=O)(=O)N3CCN(c4ccccc4)CC3)c2)c1OC	none
CCN(CC)CCCNC(=O)C1c2ccccc2Oc2ccccc21	M1 antag 49
CCCC(=O)Nc1cc(-c2nn(C)c(=O)c3ccccc23)ccc1OC	CHO-K1 Ca antag 24
COC(=O)c1cc2ccsc2n1Cc1nc(-c2ccc(OC)cc2)oc1C	M1 antag 44.9
O=C(Nc1ccc(N2CCOCC2)cc1)C1(c2ccc(Cl)cc2)CCC1	M1 ag 17
N#Cc1cnc(=S)n(-c2cc(C(F)(F)F)cc(C(F)(F)F)c2)c1N	none
COc1cccc(-c2c(C(=O)N/N=C/c3ccco3)nnn2-c2nonc2N)c1	M1 ag 35, M1 ag parental 16
O=C(c1ccco1)N(CCC(c1ccccc1)c1ccco1)Cc1ccc(F)cc1 (centres undefined)	none
Cc1ccc(S(=O)(=O)N2CCOCC2)cc1NC(=O)COC(=O)CNC(=O)c1ccc(Oc2ccccc2)cc1	CHO-K1 Ca antag 25

Source: PubChem (The Scripps Research Institute Molecular Screening Center)
